This note sets out measurements from PubChem BioAssay.

Assay [1] relates to Plasmodium falciparum Sir2 (PF13_0152, Sir2A). Nature of the assay: Plasmodium falciparum Sir2A binding compounds – biochemical, small-molecule microarray, 635 nm fluorescence, primary screen (AID 1098).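 Note: score merges spot fluorescence intensity with its signal-to-noise ratio.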 The conditions noted are these: fluorescence 635 nm, higher = more signal.
A short description of assay [2]: probe aDKK1 binding to arrayed compounds – biochemical, biotinylated probe, 635/667 nm fluorescence, primary screen (AID 1099).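 Note: score merges 667nm spot fluorescence with signal to noise across triplicate slides; reference of the scale not given here.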 The settings on record: small-molecule microarray, higher = more signal.
The nature of assay [3]: probe aCHRDL2 binding to arrayed compounds – biochemical, biotinylated probe, 635/667 nm fluorescence, primary screen (AID 1100). The settings on record: small-molecule microarray, higher = more signal.
A short description of assay [4]: change in splice reporter luminescence, either direction, cell-based, HEK293, spliceosome inhibition project, primary screen (AID 1101).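 Note: HEK293 cells carrying a splicing-competent luciferase reporter gene; test concentration not given here.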 The conditions noted are these: HEK293 splicing luciferase reporter, 24 h, higher = more signal, called active from +8 up or from −8 down. (Reporter assays use an easily measured gene product as a stand-in for the process of interest.)

Assay [5] deals with Fibroblast growth factor 10 (Homo sapiens) (UniProt O15520). Nature of the assay: compounds binding fibroblast growth factor 10 – biochemical, small-molecule microarray, 635 nm fluorescence, primary screen (AID 1102). The conditions noted are these: FGF10 binding, fluorescence 635 nm, higher = more signal.
The subject of assay [6] is glycogen synthase kinase-3 (GSK3A per assay name; protocol says GSK3B). Nature of the assay: compounds binding glycogen synthase kinase-3 – biochemical, small-molecule microarray, 635 nm fluorescence, GSK3A, primary screen (AID 1103). Note: the record names both GSK3A and GSK3B. The settings on record: fluorescence 635 nm, higher = more signal.
For assay [7], the target named is Epidermal growth factor receptor (Homo sapiens) (UniProt P00533). The assay can be described thus: compounds binding epidermal growth factor receptor – biochemical, small-molecule microarray, 635 nm fluorescence, primary screen (AID 1104).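 Note: score merges 667 nm emission intensity with spot signal to noise over triplicate slides.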 The conditions noted are these: EGFR binding, higher = more signal.
Assay [8] has as its target Follistatin-related protein 3 (Homo sapiens) (UniProt O95633). Nature of the assay: compounds binding follistatin-related protein 3 – biochemical, small-molecule microarray, 635 nm fluorescence, primary screen (AID 1105).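 Note: score merges emission near 667 nm and signal to noise per printed spot across three slides.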 The conditions noted are these: FSTL3 binding, higher = more signal.
Assay [9] deals with Dickkopf-related protein 1 (Homo sapiens) (UniProt O94907). The assay can be described thus: small molecules binding DKK1 protein – biochemical, small-molecule microarray, 635 nm fluorescence scan, primary screen (AID 1106).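 Note: score merges emission near 667 nm with signal to noise over three replicate slides.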 The settings on record: higher = more signal.
For assay [10], the system named is Inhibin beta A chain (activin A). Nature of the assay: small molecules binding activin A – biochemical, small-molecule microarray, 635 nm fluorescence scan, primary screen (AID 1107).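 Note: mouse activin A protein probed at 4.33 µg/mL on printed slides; score merges bound-protein fluorescence near 667 nm with spot signal-to-noise.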 The settings on record: INHBA, higher = more signal.

The source made the active and inactive calls.

Sequence of Fibroblast growth factor 10 (Homo sapiens) (O15520 whole entry, looked up): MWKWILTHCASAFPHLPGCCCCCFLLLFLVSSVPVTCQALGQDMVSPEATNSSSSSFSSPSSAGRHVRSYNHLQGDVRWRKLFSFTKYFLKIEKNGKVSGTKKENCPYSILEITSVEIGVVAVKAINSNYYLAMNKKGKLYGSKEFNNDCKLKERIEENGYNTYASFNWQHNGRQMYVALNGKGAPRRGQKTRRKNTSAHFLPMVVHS
Sequence of Dickkopf-related protein 1 (Homo sapiens) (O94907 whole entry, looked up): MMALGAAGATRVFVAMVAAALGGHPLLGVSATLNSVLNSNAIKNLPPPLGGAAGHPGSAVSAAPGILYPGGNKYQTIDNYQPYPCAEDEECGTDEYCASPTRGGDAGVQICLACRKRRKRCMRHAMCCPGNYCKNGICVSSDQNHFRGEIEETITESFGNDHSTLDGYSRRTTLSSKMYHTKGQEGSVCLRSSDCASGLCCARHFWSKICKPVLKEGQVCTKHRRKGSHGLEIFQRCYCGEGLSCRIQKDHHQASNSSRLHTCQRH
Sequence of Follistatin-related protein 3 (Homo sapiens) (O95633 whole entry, looked up): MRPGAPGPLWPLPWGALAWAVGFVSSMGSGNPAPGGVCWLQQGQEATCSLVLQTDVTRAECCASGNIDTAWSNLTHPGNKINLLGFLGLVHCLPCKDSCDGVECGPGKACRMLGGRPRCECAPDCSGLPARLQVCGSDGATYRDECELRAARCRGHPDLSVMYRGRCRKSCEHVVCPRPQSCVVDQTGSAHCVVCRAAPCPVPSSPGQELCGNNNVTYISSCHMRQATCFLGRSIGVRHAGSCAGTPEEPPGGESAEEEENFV
Sequence of Epidermal growth factor receptor (Homo sapiens) (P00533 whole entry, looked up): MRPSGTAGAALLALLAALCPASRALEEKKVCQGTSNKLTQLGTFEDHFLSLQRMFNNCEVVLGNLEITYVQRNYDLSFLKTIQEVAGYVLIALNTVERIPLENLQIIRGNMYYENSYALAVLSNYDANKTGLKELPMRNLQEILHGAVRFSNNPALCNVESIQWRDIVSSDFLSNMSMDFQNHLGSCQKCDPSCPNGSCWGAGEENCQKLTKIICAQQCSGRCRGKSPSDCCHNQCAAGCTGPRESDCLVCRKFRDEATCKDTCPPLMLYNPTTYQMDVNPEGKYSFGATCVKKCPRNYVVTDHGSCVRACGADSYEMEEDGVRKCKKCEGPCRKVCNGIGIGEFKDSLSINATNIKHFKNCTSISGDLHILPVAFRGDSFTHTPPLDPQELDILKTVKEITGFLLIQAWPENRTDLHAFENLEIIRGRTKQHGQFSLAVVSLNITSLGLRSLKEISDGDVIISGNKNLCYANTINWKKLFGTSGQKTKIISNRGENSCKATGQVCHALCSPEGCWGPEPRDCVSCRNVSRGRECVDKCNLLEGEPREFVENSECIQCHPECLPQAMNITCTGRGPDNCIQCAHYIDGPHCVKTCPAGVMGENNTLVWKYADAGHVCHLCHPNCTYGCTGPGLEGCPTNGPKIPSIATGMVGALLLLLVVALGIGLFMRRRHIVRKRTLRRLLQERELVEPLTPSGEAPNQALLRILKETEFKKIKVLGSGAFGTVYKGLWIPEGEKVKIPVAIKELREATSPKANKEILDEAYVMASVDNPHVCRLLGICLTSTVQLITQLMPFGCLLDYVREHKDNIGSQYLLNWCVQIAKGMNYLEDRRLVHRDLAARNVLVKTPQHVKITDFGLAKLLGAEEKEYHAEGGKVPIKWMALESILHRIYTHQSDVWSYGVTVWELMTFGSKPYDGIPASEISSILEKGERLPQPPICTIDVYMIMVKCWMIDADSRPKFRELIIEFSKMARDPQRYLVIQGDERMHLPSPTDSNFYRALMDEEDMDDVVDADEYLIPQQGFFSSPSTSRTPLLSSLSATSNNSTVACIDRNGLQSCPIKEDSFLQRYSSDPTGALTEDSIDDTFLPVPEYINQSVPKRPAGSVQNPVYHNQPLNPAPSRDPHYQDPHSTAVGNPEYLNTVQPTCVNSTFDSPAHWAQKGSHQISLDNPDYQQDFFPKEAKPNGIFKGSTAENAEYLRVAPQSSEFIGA

For the molecule `O=C1N(Cc2ccccc2)Cc2ccccc2C[C@@]12COC(c1ccc(OCCCO)cc1)=N2`, the composite z-score in assay [1] was 0.631; in assay [2], 1.02; in assay [3], 1.27; in [5] it was 0.334; in assay [6] it was 1.27; in assay [7] it was -0.622. Moreover, the composite z-score in assay [8] is 0.288; in [9], 0.306; in assay [10], 1.4. Further, the z-score in assay [4] is 6.28 (inactive).
Take `C[C@H]1C2[C@H](Cc3ccccc3)NC(=O)[C@]23C(=O)N[C@@H](Cc2ccccc2)C(=O)N2CCC[C@H]2C(=O)NC/C=C/CC/C=C/C3[C@@H]2O[C@]12C` (stereo not given in full): the composite z-score in assay [1] is 1.26; in [2], -0.297; in assay [3], -0.684; in assay [5], 1.38; in assay [6] it was 0.769; in assay [7] it was -0.0947. Also, the composite z-score stood at 0.895 in assay [8], 0.272 in [9] and 0.87 in assay [10]. Moreover, the z-score in assay [4] was 0.437 (inactive).
Take `O=C1C2C=CC(C(O)c3ccccn3)N(Nc3ccc([N+](=O)[O-])cc3)C2C(=O)N1c1ccccc1` (stereo not given): the composite z-score in [1] was found to be 1.42; in [2] it was 1.01; in assay [3], 0.891; in assay [5], 0.37; in assay [6], 0.377; in assay [7], 0.0711. The composite z-score in [8] is 0.55; in assay [9], -0.189; in [10], 0.522. In addition, the z-score in assay [4] is 0.981 (inactive).
As to `CC1C2C(CCCO)=CC(C3C(=O)N(C(N)=O)C(=O)C23)N1Cc1cccc(OC(F)(F)F)c1` (stereo not given), the composite z-score was 0.174 in assay [1]; -0.0132 in assay [2]; -0.311 in assay [3]; 0.646 in assay [5]; 0.719 in assay [6]; 0.177 in [7]. The composite z-score in [8] was 0.101; in assay [9] it was -0.26; in assay [10] it was -0.055. The z-score in assay [4] was -0.586 (inactive).
With `COc1cc2c(cc1OC)CN(C(=O)[C@@H]1[C@H]3C(=O)O[C@H](c4ccccc4)[C@H](c4ccccc4)N3[C@H](c3ccc(O)cc3)[C@@]13C(=O)Nc1ccc(C#CC4=CCCCC4)cc13)CC2`, the composite z-score in assay [1] came to 1.39; in assay [2], 0.716; in [3], 0.586; in [5], 0.975; in assay [6], 1.28; in assay [7], 0.452. Besides, the composite z-score in assay [8] was 1.03; in assay [9] it was 0.453; in [10], 0.475. For the same molecule, the z-score in [4] was -0.101 (inactive).
On to `CC[C@@H]1C=C(C(=O)O)[C@H](c2cccc(Cl)c2)N1S(=O)(=O)c1ccc(C)cc1`, for which the composite z-score was 0.514 in assay [1]; 0.472 in [2]; 0.692 in assay [3]; 0.0519 in assay [5]; 0.46 in assay [6]; -0.527 in assay [7]. Also, the composite z-score in [8] was -0.614; in assay [9] it was -0.785; in [10], 0.414. For the same molecule, in [4], the z-score is 0.608 (inactive).
In the case of `COc1cccc(C)c1NC(=O)O[C@H]1[C@H](OC(=O)Nc2ccc3c(c2)OCO3)[C@H](OC(=O)Nc2ccc3c(c2)OCO3)[C@@H](OC)O[C@@H]1CO`, the composite z-score is 1.28 in assay [1]; -0.0573 in [2]; 0.306 in [3]; 1.39 in assay [5]; 1.34 in [6]; 0.169 in [7]. Further, the composite z-score in [8] is 1.01; in [9], 0.487; in assay [10], 0.69. Besides, the z-score in [4] was -0.316 (inactive).
As to `COC(=O)C(CC#Cc1ccc2c(c1)[C@]1(C(=O)N2)[C@H](c2ccccc2OCCO)N2[C@H](c3ccccc3)[C@H](c3ccccc3)OC(=O)[C@H]2[C@@H]1C(=O)N1CCN(c2ncccn2)CC1)C(=O)OC`, the composite z-score in assay [1] was 1.01; in assay [2] it was -0.216; in [3], -0.145; in assay [5] it was 0.683; in assay [6] it was 1.29; in assay [7] it was 0.484. For the same molecule, the figures for the composite z-score in assay [8], in assay [9] and in assay [10] were 1.27, 0.891 and 0.143, respectively. For the same molecule, the z-score in assay [4] is -0.376 (inactive).
With `COCCOC(=O)N1C(=O)[C@@]2(c3cc(C#CCC(C(=O)OC)C(=O)OC)ccc31)[C@H](C(=O)N1CCc3cc(OC)c(OC)cc3C1)[C@H]1C(=O)O[C@H](c3ccccc3)[C@H](c3ccccc3)N1[C@@H]2c1ccccc1OCCO`, the composite z-score in assay [1] was 0.496; in [2], -0.381; in assay [3], -0.162; in assay [5] it was 1.18; in assay [6] it was 1.31; in [7], 1.01. The figures for the composite z-score in assay [8], in assay [9] and in assay [10] were 1.38, 1.19 and 1.02, respectively. Moreover, the z-score in assay [4] is -0.606 (inactive).
As to `Cc1ccc(S[C@]2(C(=O)NC3CC3)CC(=O)N(C3Cc4ccccc4C3)[C@@H]2c2ccc(CO)cc2I)cc1`, the composite z-score in assay [1] is 0.911; in assay [2], 0.379; in assay [3], 0.524; in assay [5] it was -0.745; in assay [6], -0.641; in [7], -1.62. In addition, the composite z-score was -1.11 in assay [8], -0.826 in [9] and 0.771 in assay [10]. In addition, in assay [4], the z-score was -1.38 (inactive).
For the molecule `CCCCC(=C=CC[C@H](O)c1ccccc1OCCO)CCO`, the composite z-score in assay [1] was 0.653; in assay [2] it was -0.182; in [3] it was -0.0244; in assay [5], 0.27; in assay [6] it was -0.123; in [7], -0.689. Moreover, the composite z-score was -0.569 in assay [8], -0.429 in assay [9] and 0.754 in assay [10]. Moreover, in assay [4], the z-score is -0.25 (inactive).
Regarding `CC[C@H]1C2=C3C(CC[C@H]4C(OCc5ccc(F)cc5C(F)(F)F)OC[C@](C)([C@@H]34)N(C(=O)OC(C)(C)C)C2)C(COC(C)=O)C1COC(C)=O` (stereo not given in full), the composite z-score is 0.386 in assay [1]; 0.62 in assay [2]; 0.971 in assay [3]; 0.402 in [5]; 0.665 in assay [6]; -0.379 in assay [7]. Moreover, the values for the composite z-score in assay [8], in assay [9] and in assay [10] were 0.418, -0.583 and 0.691, respectively. Besides, the z-score in assay [4] was -0.695 (inactive).
For the molecule `C=C(C(=O)CC[C@@H](OC(=O)c1ccccc1-c1ccccc1C(=O)O)c1ccc(OCCO)cc1)C(C)C`, the composite z-score is 0.994 in assay [1]; -0.0581 in assay [2]; -0.375 in assay [3]; 1.22 in assay [5]; 0.674 in assay [6]; 0.267 in assay [7]. Moreover, the composite z-score in assay [8] is 1.08; in [9], 0.776; in assay [10] it was 0.768. Further, the z-score in assay [4] was 0.379 (inactive).
Take `CC(=O)NCCCC[C@@H]1NC(=O)[C@H]2C[C@@H](C(=O)O)[C@@H](c3cccc(OCCO)c3)N2C1=O`: the composite z-score in [1] is 1.69; in assay [2], 0.904; in [3], 0.237; in [5] it was 1.25; in [6], 1.33; in assay [7], 0.556. In addition, the values for the composite z-score in [8], in assay [9] and in assay [10] were 1.32, 0.639 and 0.316, respectively. Also, in assay [4], the z-score was 0.345 (inactive).
In the case of `CCOC(=O)C1=CC[C@@H](c2ccccc2)N(S(=O)(=O)c2ccc(C)cc2)[C@@H]1C#N`, the composite z-score in assay [1] is 0.921; in assay [2], 0.386; in assay [3] it was 0.868; in [5] it was 0.562; in [6], -0.199; in assay [7], -0.181. The composite z-score in assay [8] was 0.364; in [9], -0.542; in [10] it was 0.767. The z-score in assay [4] is 0.694 (inactive).
Take `CC[C@@H](O[Si](C#C[Si](C(C)C)(C(C)C)C(C)C)(C(C)C)C(C)C)c1cn([C@H](CO)Cc2ccccc2)nn1`: the composite z-score was 0.954 in [1]; -0.331 in [2]; -0.592 in assay [3]; 0.675 in assay [5]; 0.566 in [6]; 0.236 in assay [7]. Also, the composite z-score in assay [8] was 0.675; in [9] it was 0.39; in assay [10] it was -0.092. For the same molecule, in [4], the z-score was 0.131 (inactive).
